# Results as given in PubChem BioAssay AID2751 (The Scripps Research Institute Molecular Screening Center, 2010).
# “And” between values parts separate entries of the source, which are not always exact repeats. Equal entries are not always repeated. About 2,200 (0.69%) of roughly 320,000 compounds were called active. No stated cut-off is given here; in the data, active means inhibition above about 43%; inactive means the rest. For the sample, actives were picked, then their nearest neighbours and some compounds at random. Some compounds were tested as several samples or in several runs, with calls that do not always agree.
# Target: Prolyl endopeptidase-like (Homo sapiens) (UniProt Q4J6C6)
# Sequence (Q4J6C6 whole entry, looked up): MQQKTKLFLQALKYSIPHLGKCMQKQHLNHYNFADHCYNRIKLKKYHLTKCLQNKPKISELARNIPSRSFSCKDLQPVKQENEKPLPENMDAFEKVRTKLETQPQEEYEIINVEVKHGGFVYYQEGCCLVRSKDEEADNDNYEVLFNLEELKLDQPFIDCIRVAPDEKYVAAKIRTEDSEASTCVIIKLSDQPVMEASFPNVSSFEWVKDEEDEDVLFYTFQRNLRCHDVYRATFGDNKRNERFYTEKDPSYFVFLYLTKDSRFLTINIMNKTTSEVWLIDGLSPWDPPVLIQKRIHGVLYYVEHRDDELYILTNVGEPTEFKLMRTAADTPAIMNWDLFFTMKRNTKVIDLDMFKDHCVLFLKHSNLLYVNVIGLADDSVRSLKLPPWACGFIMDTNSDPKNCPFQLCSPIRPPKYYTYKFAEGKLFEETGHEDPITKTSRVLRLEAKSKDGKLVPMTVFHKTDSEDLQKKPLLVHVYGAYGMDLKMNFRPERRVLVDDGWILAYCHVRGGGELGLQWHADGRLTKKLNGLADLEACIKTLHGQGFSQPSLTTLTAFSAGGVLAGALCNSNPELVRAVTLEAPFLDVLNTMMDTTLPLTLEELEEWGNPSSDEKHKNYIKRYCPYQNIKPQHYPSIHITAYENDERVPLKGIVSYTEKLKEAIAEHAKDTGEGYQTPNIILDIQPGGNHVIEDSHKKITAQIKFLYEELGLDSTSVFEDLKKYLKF
# Test: PREPL enzyme inhibitors, primary screen, biochemical, fluorescence polarization (AID 2751);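 further: 0% = enzyme with DMSO and 100% = wells lacking enzyme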
# Conditions: recombinant PREPL, fluorescence polarization activity-based probe; at 5.96 µM; stronger effect = higher value
row,SMILES,inhibition
1,COc1cccc(NC(=O)c2nn(C34CC5CC(CC(C5)C3)C4)cc2[N+](=O)[O-])c1,1.65% (inactive)
2,Cc1cc(=O)n(C)c(=O)n1CCCNc1ccccc1,2.85% (inactive)
3,COC(=O)C1CCN(C(=O)c2cc(=O)[nH]c3ccccc23)CC1,-5.95% (inactive)
4,Cc1n[nH]c(C)c1S(=O)(=O)N1CCCC(C(=O)Nc2ccc(Br)cc2)C1 (stereo not drawn),-17.7% (inactive)
5,CC(=O)Nc1ccc(NC(=O)C(C)OC(=O)C2CC(=O)N(CCc3ccccc3)C2)cc1 (stereo not drawn),12.3% (inactive)
6,CC1(C)CC[C@@]2(C(=O)O)C(C1)C1=CCC3[C@@]4(C)CC[C@H](O)C(C)(C)C4CC[C@@]3(C)[C@]1(C)C[C@H]2O (stereo partly drawn),21.2% (inactive)
7,N#C/C(=C/c1ccc(N2CCCCC2)o1)C(=O)NCCc1c[nH]c2ccccc12,80.7% (active)
8,CNCC[C@H](Oc1ccc(C(F)(F)F)cc1)c1ccccc1,59% (active)
9,O=S(=O)(CCc1nc2ccccc2o1)c1ccc(Cl)cc1,-9.37% (inactive)
10,Oc1ccc2ccccc2c1N=Nc1nccs1,50.7% (active)
11,COc1ccc(NC(C)=O)cc1NC(=O)CN1CCN(C2c3ccccc3-c3ccccc32)CC1,43.8% (active)
12,Cc1cc(OC(C)C(=O)NC2CC(C)(C)NC(C)(C)C2)c2c(C)cc(=O)oc2c1 (stereo not drawn),2.31% (inactive)
13,O=S(=O)(O)CCN1CCOCC1,25.7% (inactive)
14,Cc1nn(CC(=O)Nc2ccc3c(c2)nc(CN2CCCCC2)n3C)c(=O)c2ccccc12,1.33% (inactive)
15,O=C(c1ccco1)N1CCN(C(=O)C2CCCN(S(=O)(=O)c3cccc4nsnc34)C2)CC1 (stereo not drawn),-5.71% (inactive)
16,COC(=O)[C@]1(Cc2ccccc2)N[C@H](CN(C)S(=O)(=O)c2ccc(OC(F)(F)F)cc2)[C@@H]2C(=O)N(Cc3ccccc3)C(=O)[C@@H]21,8.99% (inactive)
17,O=C1N=C(N2CCc3ccccc3C2)S/C1=C\c1ccc(O)cc1,47.4% (active)

row,SMILES,inhibition
1,N=c1n(Cc2ccc(Cl)cc2)c2ccccc2n1CC(O)c1ccco1 (stereo not drawn),16.6% (inactive)
2,O=C(NCc1ccccc1Cl)C1CCC(CNc2c(N3CCCCC3)c(=O)c2=O)CC1 (stereo not drawn),0.19% (inactive)
3,Cc1ccc(N2CCN(/N=C/c3cccs3)CC2)cc1,10.6% (inactive)
4,CC(C)C[C@H](CO)Nc1nc(N(C)c2cccc(Cl)c2)c2ncn(C(C)C)c2n1,12.1% (inactive)
5,Cn1c(CCN2CCCC2)nc2cc(NS(=O)(=O)c3ccccc3)ccc21,-19% (inactive)
6,CC(C)(C)OC(=O)C[C@@H]1C/C=C\C[C@@H](CC(=O)N(CCO)Cc2ccccc2)C(=O)N[C@H](Cc2ccccc2)COC1=O,14.3% (inactive)
7,O=C(c1ccccc1Oc1ccccc1)N1CCN(c2ccc(F)cc2)CC1,-29.3% (inactive)
8,O=C(c1cccc(F)c1)N1CCN(c2ccc([N+](=O)[O-])c(N3CCCCC3)c2)CC1,16.6% (inactive)
9,O=C(c1cncc(Br)c1)N1CCN(c2ccc([N+](=O)[O-])cc2)CC1,17.6% (inactive)
10,CCN1C(=O)/C(=C\N2CCN(c3cccc(Cl)c3)CC2)SC1=S,23.1% (inactive)
11,CCNC(=O)N(CC)C[C@H]1N[C@@](CC)(C(=O)OC)[C@H]2C(=O)N(Cc3ccccc3)C(=O)[C@@H]12,2.12% (inactive)
12,CCCc1cc(=O)[nH]c2nnc(SCC(=O)Nc3nnc(SCC)s3)n12,0.4% (inactive)
13,O=C(Nc1c2c(nn1-c1ccccc1)CS(=O)(=O)C2)C1CCCC1,11.5% (inactive)
14,COc1ccc(/C=N/N=C/c2c[nH]c(=O)c(C#N)c2Nc2ccccc2)cc1,5.21% (inactive)
15,O=C(c1cc2cc(F)ccc2[nH]1)N1CCN(c2ccc(F)cc2)CC1,18.5% (inactive)
16,COC(=O)[C@H]1[C@H]2C[C@H]3c4[nH]c5ccccc5c4CCN3C[C@@H]2CC[C@@H]1O,16.7% (inactive) and 45.8% (active)
